Results: PubChem BioAssay (Tox21)
Inconclusive results are not listed. The source made the active and inactive calls. Calls follow the shape of the dose curve; as a rule, active = well fitted cell-killing curve with a large enough effect in the repeat runs; inconclusive = weak or mixed curves, or effect the other way; inactive = no such curve, though single readings can be large or run the other way.

Experiment: qHTS assay for small molecule activators of the heat shock response signaling pathway - cell viability counter screen (AID 743209); also: nearly all actives have a fitted effect of over 50% in size
Conditions: HSE-bla HeLa viability, CellTiter-Glo luminescence, 5 h; series mostly up to 62.6 µM
Text: U.S. Tox21 Program National Center for Advancing Translational Sciences [NCATS] NIH Chemical Genomics Center [NCGC] U.S. Environmental Protection Agency [EPA] National Institutes of Environmental Health Sciences [NIEHS] National Toxicology Program [NTP] U.S. Food and Drug Administration [FDA] Tox21 Assay Overview: Various chemicals, environmental and physiological stress conditions may lead to the activation of heat shock response/ unfolded protein response (HSR/UPR). There are three heat shock transcription factors (HSFs) (HSF-1, -2, and -4) mediating transcriptional regulation of the human HSR. To identify the compounds that activate HSR signaling, HSE-bla HeLa cell line (Invitrogen, Carlsbad, CA, USA) containing a beta-lactamase reporter gene under the control of the heat shock response elements was used to screen Tox21 10K compound library. The cytotoxicity of the Tox21 compound library against the HSE-bla HeLa cell line was tested in parallel by measuring the cell viability using CellTiter-Glo assay (Promega, Madison, WI) in the same wells.
Tox21 Assay Protocol Summary: The CellSensor HSE-bla HeLa cells (Invitrogen, Carlsbad, CA, USA) were dispensed at 1500 cells/6uL/well into 1536-well black wall/clear bottom plates using a Multidrop combi (Thermo Fisher Scientific, Waltham, MA) dispenser. After the assay plates were incubated at 37 C and 5% CO2 overnight, 23 nL of compounds dissolved in DMSO, positive controls or DMSO only was transferred to the assay plate by a Pintool station (Kalypsys, San Diego, CA). The plates were incubated at 37 C for 5 h. After 1 uL of LiveBLAzerTM B/G FRET substrate was added using a Flying Reagent Dispenser (FRD, Beckman Coulter, Indianapolis, IN, USA), the plates were incubated at room temperature for 2.5 h, and fluorescence intensity was measured by an Envision plate reader (PerkinElmer, Shelton, CT). For cell viability readout that measures cytotoxicity, 3 ul/well of CellTiter-Glo reagent was added into the assay plates using a FRD. After 30 min incubation at room temperature, the luminescence intensity in the plates was measured using a ViewLux (PerkinElmer) plate reader.

| SMILES | outcome |
| --- | --- |
| CCCN1C[C@H](CSC)C[C@@H]2c3cccc4[nH]cc(c34)C[C@H]21 | inactive |
| CC(CO)c1ccccc1 (stereo not given) | inactive |
| Nc1ncnc(Nc2ccccc2)n1 | inactive |
| CCCCCCCCCCl | inactive |
| FC(F)(F)c1ccccc1-n1ccnc1 | inactive |
| CC(C)c1ccc2cc(C(C)C)ccc2c1 | inactive |
| CCCCCCCCC1CCC(=O)O1 (stereo not given) | inactive |
| NS(=O)(=O)c1ccc(NC(=O)CCC(=O)O)cc1 | inactive |
| CNS(=O)(=O)CCc1ccc2[nH]cc(C3CCN(C)CC3)c2c1 | inactive |
| O=C1c2ccccc2C(=O)c2cc(S(=O)(=O)O)ccc21 | inactive |
| BrCc1cccc(Oc2ccccc2)c1 | inactive |
| Cc1nc2n(c(=O)c1CCN1CCC(c3noc4cc(F)ccc34)CC1)CCC[C@H]2O | inactive |
| O=C(OCc1ccccc1)C(=O)OCc1ccccc1 | inactive |
| O=S(=O)(O)c1cc(O)c2ccc(Nc3ccccc3)cc2c1 | inactive |
| CC1=C(C(=O)O)N2C(=O)[C@@H](NC(=O)[C@H](N)c3ccc(O)cc3)[C@H]2SC1 | inactive |
| CCCCCCCCCCCCCC | inactive |
| CCCCCOC(=O)CCC | inactive |
| CC(C)OC(=O)CCCCC(=O)OC(C)C | inactive |
| O=C(NCCc1c[nH]c2ccccc12)c1cccnc1 | inactive |
| CCCOC(OCCC)OCCC | inactive |

| SMILES | outcome |
| --- | --- |
| CC(=O)N[C@@H](CCC(=O)O)C(=O)O | inactive |
| CNC(=O)[C@H]1O[C@@H](n2cnc3c(NCc4cc(Cl)ccc4OCc4cc(C)no4)ncnc32)[C@H](O)[C@@H]1N | inactive |
| CC(C)(C)OC(=O)c1ccc(O)cc1 | inactive |
| CC(=O)c1sc(C)nc1C | inactive |
| C=CCCCCCCCCCCCC | inactive |
| N[C@@H](CCC(=O)N[C@@H](CS)C(=O)NCC(=O)O)C(=O)O | inactive |
| O=C(c1ccc(O)cc1)c1ccc(O)c(O)c1O | inactive |
| Cc1ccc2c(c1)OCC(=O)CO2 | inactive |
| c1ccc2c(c1)ccc1c3ccccc3ccc21 | inactive |
| CCCOC(=O)C(C)O (stereo not given) | inactive |
| O=C(O)c1cc(Br)c(O)c(Br)c1 | inactive |
| C=C(C)C(=O)OCc1ccccc1 | inactive |
| CC(COC(C)(C)C)OCCCO (stereo not given) | inactive |
| NCCS | inactive |
| COCCOCCOCCOCCO | inactive |
| CCn1ccc(NS(=O)(=O)c2ccc(N)cc2)nc1=O | inactive |
| CC(CN)CC(C)(C)CCN (stereo not given) | inactive |
| COc1cc(NS(=O)(=O)c2ccc(N)cc2)nc(OC)n1 | inactive |
| O=C(O)CCSSCCC(=O)O | inactive |
| COc1ccc(S(=O)(=O)N2c3ccc(Cl)cc3[C@@](O)(c3ccccc3Cl)[C@H]2C(=O)N2CCC[C@@H]2C(N)=O)cc1OC | inactive |
